From PubChem BioAssay (EPA / NIEHS) come the findings set out here.

Calls of active or inactive are those of the source. How the source made its calls: active means hit-call score of the fitted dose curve at least 0.9, where 1 is the maximum; inactive means score below 0.9.

The nature of the assay: ATG_TA_CIS: Attagene CIS-FACTORIAL HepG2 Assay for human TA Basal Promoter (AID 2282964). As to conditions: HepG2 Attagene CIS-factorial TA basal promoter reporter; actives raise or lower the signal. The method, then: ATG_CIS is a cell-based, multiplexed-readout assay that uses HepG2, a human liver cell line, with measurements taken at 24 hours after chemical dosing in a 24-well plate.ATG_TA_CIS is one of 52 assay component(s) measured or calculated from the ATG_CIS assay. It is designed to make measurements of mRNA induction, a form of inducible reporter, as detected with fluorescence intensity signals by Reverse transcription polymerase chain reaction (RT-PCR) and Capillary electrophoresis technology.Data from the assay component ATG_TA_CIS was analyzed into 1 assay endpoint. This assay endpoint, ATG_TA_CIS, was analyzed with bidirectional fitting relative to DMSO as the negative control and baseline of activity. Using a type of inducible reporter, measures of mRNA for gain or loss-of-signal activity can be used to understand the background control at the transcription factor-level as they relate to the gene . Furthermore, this assay endpoint can be referred to as a secondary readout, because this assay has produced multiple assay endpoints where this one serves a background control function. To generalize the intended target to other relatable targets, this assay endpoint is annotated to the background measurement intended target family, where the subfamily is internal marker.
Human liver HepG2 cells are transiently transfected with multiple reporter transcription units (MRTUs) in 6-well plates using FuGene 6 reagent (Roche; 3 ml FuGene/1 mg DNA). The MRTU constructs are regulated by a cis-regulating element (promoter). […] A major difference between the CIS and TRANS system is that in CIS activities of endogenous TFs are measured, whereas the TRANS assay evaluates changes in activities of exogenous, chimeric NR-Gal4 proteins. […] At the end of 24 hour incubation, total RNA was isolated using TriZol reagent (Invitrogen). The isolated RNA is then reverse-transcribed using oligo(dT) primer and Mo-MLV reverse transcriptase (Invitrogen) with DNAse I (Ambion) treatment for 30 min. The one-tenth of the produced cDNA was amplified by PCR using Taq DNA polymerase (Invitrogen) and two reporter sequence-specific primers. The PCR products were fluorescently labeled by primer extension with 6-arboxyfluorescein (6-FAM) 5'-labeled reporter sequence-specific primer (2 min at 95 C, 20 s at 68 C and 10 min at 72 C) and these products were digested with 5U of HpaI (New England Biolabs) for 2h at 37 C. The fragments were purified using Qiaquick PCR columns (Qiagen), analyzed on an ABI 3130xL genetic analyzer (Applied Biosystems) with peak positions identified by using a set of X-rhodamine (ROX)-labeled MapMarker1000 molecular weight standards (BioVentures). The raw capillary electrophoresis data was processed using Attagraph software (Attagene).
`CN1CCCC1=O`: the call was inactive. Regarding `CC(=O)C(C)=CC1C(C)=CCCC1(C)C` (stereo not given), the call was inactive. Regarding `COc1cc(S(=O)(=O)O)c(C)cc1N=Nc1c(O)ccc2cc(S(=O)(=O)O)ccc12`, the outcome was inactive.

For the compound `Cc1ccc(Cl)cc1`, the outcome was inactive.

With `CC(=O)Oc1ccccc1C(=O)O`, the result was inactive. Consider `COc1ccc2c(c1)c(CC(=O)O)c(C)n2C(=O)c1ccc(Cl)cc1`, for which the call was inactive. For `Cc1c(C(=O)O)c(O)cc2c1C(=O)c1c(O)c([C@@H]3O[C@H](CO)[C@@H](O)[C@H](O)[C@H]3O)c(O)c(O)c1C2=O`, the compound was called inactive. Consider `O=C(O)Cc1ccccc1Nc1c(Cl)cccc1Cl`, for which the compound was classed as inactive. Same read-out and setting: for `COCCOCCOC` the value was “inactive”. Consider `O=C(O)CCCCC(=O)O`, for which the result was inactive. Still for that read-out and setting: to `Oc1ccc2c(c1)OC[C@@H](N1CCC(O)(c3ccc(F)cc3)CC1)[C@H]2O` belongs “inactive”. Regarding `NC(=O)Cn1c(=O)cc(CCN2CCN(c3nccc4sccc34)CC2)c2ccc(F)cc21`, the compound was called inactive.

For `COC(=O)c1ccc(O)cc1`, the call was inactive.

Turning to `CCCCCCCCCCC`, the compound was classed as inactive. The same measure, in the same setting: to `C=CCOC(=O)c1ccccc1C(=O)OCC=C` belongs “inactive”; to `Nc1ccc(S(=O)(=O)c2ccc(N)cc2)cc1`, “inactive”; to `C[Si]1(C)O[Si](C)(C)O[Si](C)(C)O[Si](C)(C)O1`, “inactive”. The same measure, in the same setting: for `CCCc1cc(=O)[nH]c(=S)[nH]1` the value was “inactive”. In the case of `O=[N+]([O-])C(CO)(CO)CO`, the call was inactive. `C=CCc1ccc(O)c(OC)c1`: the outcome was inactive. Take `CN[C@H]1CC[C@@H](c2ccc(Cl)c(Cl)c2)c2ccc(S(N)(=O)=O)cc21`: the call was inactive. `FC(F)(F)C(F)(F)C(F)(F)C(F)(F)C(F)(F)C(F)(F)CCI`: the outcome was inactive. Turning to `Nc1ccccc1N`, the half-maximal activity concentration (AC50) was 50.8 µM (active). Turning to `Nc1nc(N)c2nc(CNc3ccc(C(=O)N[C@@H](CCC(=O)O)C(=O)O)cc3)cnc2n1`, the outcome was inactive. The same measure, in the same setting: to `c1cc(-c2ccncc2)ccn1` belongs “inactive”; to `COc1cccc2c1C(=O)c1c(O)c3c(c(O)c1C2=O)C[C@@](O)(C(=O)CO)C[C@@H]3O[C@H]1C[C@H](N)[C@H](O)[C@H](C)O1`, “inactive”; to `CNC(=O)[C@H]1O[C@@H](n2cnc3c(NCc4cc(Cl)ccc4OCc4cc(C)no4)ncnc32)[C@H](O)[C@@H]1N`, “inactive”. Consider `CCCCCCCCCCCCCCCC`, for which the compound was classed as inactive. As for `Cc1ccc(C)c(O)c1C`, the outcome was inactive. Turning to `Cc1cc(NC(=O)C(=O)O)cc(C)c1Oc1ccc(O)c2c1CCC2`, the compound was classed as inactive. The same measure, in the same setting: to `CCc1c(C(=O)NN2CCCCC2)nn(-c2ccc(Cl)cc2Cl)c1-c1ccc(Br)cc1` belongs “inactive”; to `CC1=C(/C=C/C(C)=C/C=C/C(C)=C/CO)C(C)(C)CCC1`, “inactive”. Take `C[C@]12C=CC(=O)C=C1CC[C@@H]1[C@@H]2C(=O)C[C@@]2(C)[C@H]1CC[C@]2(O)C(=O)CO`: the call was inactive. On to `Cc1ccc(C)c(C)c1`, for which the compound was called inactive. In the case of `CCOC(=O)CCC(=O)OCC`, the outcome was inactive. Still for that read-out and setting: for `CCCCCCOCCO` the value was “inactive”; for `Cc1cccc([N+](=O)[O-])c1C`, “inactive”. Take `CNCc1cc(F)ccc1Oc1ccc(Cl)c(Cl)c1`: the compound was classed as inactive. On the same count and under the same terms, to `CC(CO)OC(C)CO` (stereo not given) (tested in a mixture with another compound) belongs “inactive”; to `Cc1cc(=O)[nH]c(=S)[nH]1`, “inactive”.
